# Results taken from PubChem BioAssay (NCI).
# Values joined by “and” are separate entries in the source; they are usually repeats but may differ in a detail not shown here. Identical values can stand only once. About 83,000 compounds went through this panel and 20% of them were active in at least one assay; those are over-represented in the sample as a whole.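 Activity criterion: percent growth below 10, measured after cells in 96-well plates were exposed to a single compound concentration for 48 hours.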 Active and inactive are the calls of the source. Where a SMILES comes first, the peptide text is derived from it. [ ]: non-standard residue; d: D form. ξ: configuration not given here. ξV = CC(C)C(N)C(=O)O
# Tested on: SF-295 CNS
# Assay: NCI-60 one-dose screen, 48 h (100 = growth as untreated, 0 = no growth, -100 = all killed)
# Conditions: 10 µM
row,Structure (SMILES),growth
1,NNc1ccc2ccccc2c1,95.8% (inactive) and 102% (inactive)
2,NC1=C(Cl)C(=O)c2ccccc2C1=O,41% (inactive)
3,Nc1ccc2cc3ccc(N)cc3nc2c1,114% (inactive) and 14.4% (inactive)
4,CO[C@H](C(=O)[C@@H](O)[C@@H](C)O)[C@@H]1Cc2cc3cc(OC4CC(OC5CC(O)C(O)C(C)O5)C(O)C(C)O4)c(C)c(O)c3c(O)c2C(=O)[C@H]1OC1CC(OC2CC(OC3CC(C)(O)C(O)C(C)O3)C(O)C(C)O2)C(O)C(C)O1 (stereo not given in full),19.1% (inactive)
5,CCC(C)(C)c1cc(O)c(C(C)(C)CC)cc1O,24.6% (inactive)
6,Cc1cc(NS(=O)(=O)c2ccc(N=Nc3cc(N=Nc4ccc(S(=O)(=O)Nc5cc(C)nc(C)n5)cc4)c4c(NC(=O)C(Cl)Cl)cccc4c3OC(=O)C(Cl)Cl)cc2)nc(C)n1 (tested in a mixture with another compound),86.2% (inactive)
7,O=C(Nc1ccc(C(=O)O)c(O)c1)c1ccccc1,106% (inactive) and 95.1% (inactive)
8,CC(=O)Nc1cc(C)ccc1C,101% (inactive)
9,CCCCCCCCCCCCCCCCCCOCC(COP(=O)([O-])OCC[N+](C)(C)C)OC (stereo not given),89.9% (inactive)
10,CCCC1CCC(=C2C(=O)CCC2=O)O1 (stereo not given),97.3% (inactive) and 89.8% (inactive)
11,COC(=O)C1C(O)C(C)C(O)C(C)C=C(C)C2=C3C(=C(C)C(=O)c4c(O)c(c(C)c(OC(C)=O)c43)NC(=O)C(C)=C/C=C\C(C)C(O)C(C)C1O)OCO2 (stereo not given),108% (inactive)
12,CCCCCCCCCCSC(=N)N,56.4% (inactive)
13,CS(=O)(=O)OC1CC(n2ccc(=O)[nH]c2=O)OC1COC(c1ccccc1)(c1ccccc1)c1ccccc1 (stereo not given),110% (inactive)
14,Clc1cc(Cl)c(Cl)nn1,107% (inactive)
15,OCC(O)C(O)C(O)C(/C=N/Nc1ccccc1)=N/Nc1ccccc1 (stereo not given),83.6% (inactive)
16,CSC1SCC2C(=O)N(C)C(C(C)C)C(=O)OCC(NC(=O)c3cnc4ccccc4n3)C(=O)NC(C)C(=O)N(C)C1C(=O)N(C)C(C(C)C)C(=O)OCC(NC(=O)c1cnc3ccccc3n1)C(=O)NC(C)C(=O)N2C (stereo not given),-22.3% (active)
17,COc1cccc2c1C(=O)c1c(O)c3c(c(O)c1C2=O)C[C@@](O)(C(C)=O)C[C@@H]3OC1CC(N)C(O)C(C)O1 (stereo not given in full),-26.9% (active)
18,CCCCCCCCCCCC[N+](C)(C)Cc1ccccc1,46.3% (inactive)
19,CC(=O)OCC(OC(C)=O)C(OC(C)=O)C(OC(C)=O)C(OC(C)=O)C(/C=N/Nc1ccccc1)=N/Nc1ccccc1 (stereo not given),46.6% (inactive)
20,Clc1ccc(/C=C/c2ccccn2)c(Cl)c1,94.5% (inactive)
21,CC(C)(C)CC(C)(C)c1ccc(OCCO)cc1,109% (inactive)
22,COc1cccc2c1C(=O)c1c(O)c3c(c(O)c1C2=O)C[C@@](O)(C(=O)CO)C[C@@H]3OC1CC(N)C(O)C(C)O1 (stereo not given in full),-27.6% (active)
23,CCCCCCCCCCCCSC(=NC)NC,4.6% (active) and 65% (inactive)
24,O=C1NC(=O)c2cc([N+](=O)[O-])ccc21,101% (inactive)
25,O=C(/C=C/c1ccccn1)c1ccccc1,87.5% (inactive)
26,CC(C)C(NC(=O)CN)C(=O)O (stereo not given) (H-Gly-[ξV]-OH),97.4% (inactive) and 101% (inactive)
27,CCN(CC)c1ccc(NC(C(=O)c2ccccc2)c2ccccc2)cc1 (stereo not given),61.2% (inactive)

# Tested on: SF-539 CNS
# Assay: as above
# Conditions: 10 µM
row,Structure (SMILES),growth
1,NNc1ccc2ccccc2c1,86% (inactive) and 100% (inactive)
2,NC1=C(Cl)C(=O)c2ccccc2C1=O,75.4% (inactive)
3,Nc1ccc2cc3ccc(N)cc3nc2c1,107% (inactive) and 21% (inactive)
4,CO[C@H](C(=O)[C@@H](O)[C@@H](C)O)[C@@H]1Cc2cc3cc(OC4CC(OC5CC(O)C(O)C(C)O5)C(O)C(C)O4)c(C)c(O)c3c(O)c2C(=O)[C@H]1OC1CC(OC2CC(OC3CC(C)(O)C(O)C(C)O3)C(O)C(C)O2)C(O)C(C)O1 (stereo not given in full),-20.2% (active)
5,CCC(C)(C)c1cc(O)c(C(C)(C)CC)cc1O,43% (inactive)
6,Cc1cc(NS(=O)(=O)c2ccc(N=Nc3cc(N=Nc4ccc(S(=O)(=O)Nc5cc(C)nc(C)n5)cc4)c4c(NC(=O)C(Cl)Cl)cccc4c3OC(=O)C(Cl)Cl)cc2)nc(C)n1 (tested in a mixture with another compound),99.3% (inactive) and 108% (inactive)
7,O=C(Nc1ccc(C(=O)O)c(O)c1)c1ccccc1,98% (inactive) and 104% (inactive)
8,CC(=O)Nc1cc(C)ccc1C,96.8% (inactive)
9,CCCCCCCCCCCCCCCCCCOCC(COP(=O)([O-])OCC[N+](C)(C)C)OC (stereo not given),88.8% (inactive)
10,CCCC1CCC(=C2C(=O)CCC2=O)O1 (stereo not given),92.7% (inactive) and 96.7% (inactive)
11,COC(=O)C1C(O)C(C)C(O)C(C)C=C(C)C2=C3C(=C(C)C(=O)c4c(O)c(c(C)c(OC(C)=O)c43)NC(=O)C(C)=C/C=C\C(C)C(O)C(C)C1O)OCO2 (stereo not given),110% (inactive)
12,CCCCCCCCCCSC(=N)N,68.4% (inactive)
13,CS(=O)(=O)OC1CC(n2ccc(=O)[nH]c2=O)OC1COC(c1ccccc1)(c1ccccc1)c1ccccc1 (stereo not given),105% (inactive)
14,Clc1cc(Cl)c(Cl)nn1,100% (inactive)
15,OCC(O)C(O)C(O)C(/C=N/Nc1ccccc1)=N/Nc1ccccc1 (stereo not given),91.3% (inactive)
16,CSC1SCC2C(=O)N(C)C(C(C)C)C(=O)OCC(NC(=O)c3cnc4ccccc4n3)C(=O)NC(C)C(=O)N(C)C1C(=O)N(C)C(C(C)C)C(=O)OCC(NC(=O)c1cnc3ccccc3n1)C(=O)NC(C)C(=O)N2C (stereo not given),-52.9% (active)
17,COc1cccc2c1C(=O)c1c(O)c3c(c(O)c1C2=O)C[C@@](O)(C(C)=O)C[C@@H]3OC1CC(N)C(O)C(C)O1 (stereo not given in full),-70.9% (active)
18,CCCCCCCCCCCC[N+](C)(C)Cc1ccccc1,53.6% (inactive)
19,CC(=O)OCC(OC(C)=O)C(OC(C)=O)C(OC(C)=O)C(OC(C)=O)C(/C=N/Nc1ccccc1)=N/Nc1ccccc1 (stereo not given),89.9% (inactive)
20,Clc1ccc(/C=C/c2ccccn2)c(Cl)c1,89.3% (inactive)
21,CC(C)(C)CC(C)(C)c1ccc(OCCO)cc1,96.8% (inactive)
22,COc1cccc2c1C(=O)c1c(O)c3c(c(O)c1C2=O)C[C@@](O)(C(=O)CO)C[C@@H]3OC1CC(N)C(O)C(C)O1 (stereo not given in full),-50.3% (active)
23,CCCCCCCCCCCCSC(=NC)NC,29.3% (inactive) and 55.4% (inactive)
24,O=C1NC(=O)c2cc([N+](=O)[O-])ccc21,101% (inactive)
25,O=C(/C=C/c1ccccn1)c1ccccc1,68.5% (inactive)
26,O=c1ccn(C2CC(O)C(COC(c3ccccc3)(c3ccccc3)c3ccccc3)O2)c(=O)[nH]1 (stereo not given),97.2% (inactive)
27,CC(C)C(NC(=O)CN)C(=O)O (stereo not given) (H-Gly-[ξV]-OH),103% (inactive) and 106% (inactive)
28,CCN(CC)c1ccc(NC(C(=O)c2ccccc2)c2ccccc2)cc1 (stereo not given),-50.1% (active)
